The source of these data is PubChem BioAssay (NCI).

Among the test systems are RPMI-8226 leukemia; OVCAR-8 ovarian; OVCAR-5 ovarian; OVCAR-4 ovarian; SK-OV-3 ovarian; IGROV1 ovarian; OVCAR-3 ovarian; HS 578T breast; NCI/ADR-RES ovarian; T-47D breast; BT-549 breast; MDA-MB-435 melanoma; SW-620 colon; MCF7 breast; HCT-116 colon; KM12 colon; HCC-2998 colon.
Common to all, as to assay: NCI-60 one-dose screen, 48 h (100 = growth as untreated, 0 = no growth, -100 = all killed)
Common to all, as to settings: 10 µM

The structures appear in SMILES notation. This is part of a sample that, as a whole, favours compounds with a hit. Of some 83,000 tested, about 20% had one in any assay.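 48-hour exposure, single concentration, 96-well plates; percent growth endpoint where 0 means no net growth. Active: below 10.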 Unmarked numbers belong to inactive results. The source made the active and inactive calls.

For the compound `COc1ccc2c(c1)N(CCO)C1=C(C(=O)OC1)C2c1ccc(OC)c(OC)c1` (stereo not drawn), the growth in the assay on RPMI-8226 leukemia was 62.9%; in the assay with OVCAR-8 ovarian, 48.7%; with OVCAR-5 ovarian, 47.7%; with OVCAR-4 ovarian it was 64.6%; in the assay on SK-OV-3 ovarian it was 40.5%; in the assay on IGROV1 ovarian, 53.4%. For the same compound, the growth in the assay with OVCAR-3 ovarian is -18.2% (active); with HS 578T breast, 31%; with NCI/ADR-RES ovarian, 71.8%; in the assay on T-47D breast it was 45.5%; in the assay with BT-549 breast it was 64.2%; in the assay with MDA-MB-435 melanoma it was -25.9% (active). Besides, the growth in the assay on SW-620 colon was 17.5%; in the assay on MCF7 breast, 27.3%; in the assay on HCT-116 colon, 26.7%; in the assay on KM12 colon, 18.7%.
For `COC(=O)C(C(C[N+](=O)[O-])c1ccccc1)=P(c1ccccc1)(c1ccccc1)c1ccccc1` (stereo not drawn), the growth with RPMI-8226 leukemia is -28.2% (active); in the assay with OVCAR-8 ovarian, 93.4%; with OVCAR-5 ovarian, 96.5%; in the assay with OVCAR-4 ovarian it was 98.3%; in the assay with SK-OV-3 ovarian, 95.7%; in the assay on IGROV1 ovarian, 66%. In addition, the growth with OVCAR-3 ovarian is 89.5%; with HS 578T breast it was 110%; with NCI/ADR-RES ovarian, 103%; with T-47D breast, 83.9%; in the assay with BT-549 breast, 93%; in the assay on MDA-MB-435 melanoma, 49.5%. Also, the growth was 30.2% with MCF7 breast, 4.02% (active) in the assay on HCT-116 colon, 101% in the assay with HCC-2998 colon and 88.3% with KM12 colon.
For the compound `CC12O[C@H](C[C@@H](OC(=O)c3ccccc3)[C@H]1O)n1c3ccccc3c3c4c(c5c6ccccc6n2c5c31)C(=O)NC4=O`, the growth was 54.6% with RPMI-8226 leukemia; 86.5% in the assay on OVCAR-8 ovarian; 59.3% in the assay with OVCAR-5 ovarian; 84.5% with OVCAR-4 ovarian; 12.6% with SK-OV-3 ovarian; 62% in the assay with IGROV1 ovarian. In addition, the growth with OVCAR-3 ovarian is 103%; in the assay with HS 578T breast it was 69.3%; in the assay on NCI/ADR-RES ovarian it was 77.8%; with T-47D breast, 59.3%; with BT-549 breast, 84.8%; with MDA-MB-435 melanoma, 60.2%. Further, the growth is 69.3% with MCF7 breast, 70.1% in the assay on HCT-116 colon, 87.2% in the assay on HCC-2998 colon and 19.3% in the assay with KM12 colon.
In the case of `Cc1ccc(S(=O)(=O)Oc2ccc3c4c(c(=O)oc3c2)CCCCC4)cc1`, the growth is 24% in the assay on RPMI-8226 leukemia; 63.1% with OVCAR-8 ovarian; 93.5% in the assay on OVCAR-5 ovarian; 51.3% in the assay with OVCAR-4 ovarian; 93.1% in the assay with SK-OV-3 ovarian; 82.1% in the assay with IGROV1 ovarian. Further, the growth in the assay with OVCAR-3 ovarian was 75.1%; with HS 578T breast, 79.7%; in the assay on NCI/ADR-RES ovarian, 53.2%; in the assay with T-47D breast, 33.4%; with BT-549 breast, 47.3%; in the assay with MDA-MB-435 melanoma, 57%. Besides, the growth was 50.5% in the assay with MCF7 breast, 36.7% in the assay with HCT-116 colon, 51.4% in the assay on HCC-2998 colon and 35.3% in the assay with KM12 colon.
For the compound `CSCCCNC(=O)c1ccc2c(c1)/C(=C/c1[nH]c(C)cc1C)C(=O)N2`, the growth was 19.7% in the assay with RPMI-8226 leukemia; 32.6% in the assay with OVCAR-8 ovarian; 35.9% with OVCAR-5 ovarian; 27.6% in the assay with OVCAR-4 ovarian; 20.5% in the assay with SK-OV-3 ovarian; -12.5% (active) with IGROV1 ovarian. For the same compound, the growth with OVCAR-3 ovarian is 45%; in the assay with HS 578T breast it was -13.5% (active); in the assay with NCI/ADR-RES ovarian, 42.9%; with T-47D breast it was 44.5%; in the assay on BT-549 breast it was 9.33% (active); in the assay on MDA-MB-435 melanoma, 13.4%. For the same compound, the growth is 28.9% in the assay with SW-620 colon, 3.75% (active) with HCT-116 colon, 30.3% with HCC-2998 colon and 17.1% in the assay with KM12 colon.
Consider `Cc1ccc(CC#N)cc1C`, for which the growth in the assay on RPMI-8226 leukemia is 134%; in the assay on OVCAR-8 ovarian it was 78.3%; with OVCAR-5 ovarian it was 88.8%; with OVCAR-4 ovarian it was 109%; with SK-OV-3 ovarian, 117%; in the assay with IGROV1 ovarian, 74.9%. Also, the growth in the assay on OVCAR-3 ovarian is 95.4%; with HS 578T breast, 173%; in the assay on NCI/ADR-RES ovarian, 106%; with T-47D breast it was 98.4%; in the assay on BT-549 breast, 124%; with MDA-MB-435 melanoma, 88.4%. In addition, the growth is 104% in the assay with MCF7 breast, 93% with HCT-116 colon, 103% with HCC-2998 colon and 94.7% with KM12 colon.
Consider `O=C(CC(NC(=O)OCc1ccccc1)C(=O)OCc1ccccc1)OCc1ccccc1` (stereo not drawn), for which the growth with RPMI-8226 leukemia was 99.2%; with OVCAR-8 ovarian, 99%; in the assay on OVCAR-5 ovarian, 103%; in the assay with OVCAR-4 ovarian it was 109%; with SK-OV-3 ovarian, 95.1%; in the assay with IGROV1 ovarian, 108%. Besides, the growth with OVCAR-3 ovarian was 110%; in the assay on HS 578T breast, 97.9%; in the assay on NCI/ADR-RES ovarian, 98%; in the assay with T-47D breast it was 100%; in the assay on BT-549 breast, 112%; with MDA-MB-435 melanoma, 102%. For the same compound, the growth with SW-620 colon was 91.6%; in the assay on MCF7 breast, 102%; in the assay on HCT-116 colon it was 97.4%; with KM12 colon it was 108%.
Turning to `O=C(NC(Cc1ccc(O)cc1)C(=O)N=Nc1c(O)[nH]c2ccccc12)c1ccccc1` (stereo not drawn), the growth in the assay with RPMI-8226 leukemia was 112%; with OVCAR-8 ovarian, 93.9%; with OVCAR-5 ovarian, 110%; in the assay on OVCAR-4 ovarian, 95.7%; in the assay on SK-OV-3 ovarian it was 103%; in the assay with IGROV1 ovarian, 108%. Also, the growth is 103% in the assay with OVCAR-3 ovarian; 101% in the assay with HS 578T breast; 98.7% with NCI/ADR-RES ovarian; 107% in the assay with T-47D breast; 102% in the assay on BT-549 breast; 103% with MDA-MB-435 melanoma. The growth in the assay with MCF7 breast is 103%; with HCT-116 colon, 99.3%; in the assay on KM12 colon it was 99.2%.
With `c1ccc([I+]c2ccccc2)cc1`, the growth with RPMI-8226 leukemia is 46.7%; with OVCAR-8 ovarian, 39.2%; in the assay with OVCAR-5 ovarian it was 85.2%; in the assay on OVCAR-4 ovarian, 66%; in the assay on SK-OV-3 ovarian, 68.7%; in the assay with IGROV1 ovarian, 45.6%. Further, the growth in the assay on OVCAR-3 ovarian is 62.7%; with HS 578T breast, 116%; in the assay with NCI/ADR-RES ovarian it was 91.5%; with T-47D breast, 76.8%; in the assay on BT-549 breast, 65.5%; in the assay on MDA-MB-435 melanoma, 68.9%. For the same compound, the growth is 40.8% in the assay on SW-620 colon, 64% with MCF7 breast, 31% in the assay with HCT-116 colon and 41.9% with KM12 colon.
